Inconclusive results are not listed. Calls of active or inactive are those of the source. Calls follow the shape of the dose curve; as a rule, active = well fitted curve in the direction sought with a large enough effect; inconclusive = small, poorly fitted or top-dose-only effect, or another doubt; inactive = no such curve, though single readings can be large; an effect the other way counts as inactive or inconclusive.
Key:
MCC-13 = test: qHTS assay to identify novel small-molecules to repurpose for Merkel cell carcinoma treatment (AID 1296009); details: MCC and control cell lines, CellTiter-Glo viability, 72 h; series mostly up to 46 µM; also: nearly all actives have a fitted effect of over 60% in size
Summary of the method: (§1)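 After compound transfer in DMSO, plates were kept 72 hr at 37 degree celsius. Luminescent ATP signal from CellTiter-Glo served as viability measure, normalized against DMSO and no-cell controls.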

MCC-26 = test: as above; details: MCC and control cell lines, CellTiter-Glo viability, 72 h; series mostly up to 46 µM
Summary of the method: as §1

MKL-1 = test: as above; details: MCC and control cell lines, CellTiter-Glo viability, 72 h; series mostly up to 46 µM
Summary of the method: as §1

MKL-2 = test: as above; details: MCC and control cell lines, CellTiter-Glo viability, 72 h; series mostly up to 46 µM
Summary of the method: as §1

UISO = test: as above; details: MCC and control cell lines, CellTiter-Glo viability, 72 h; series mostly up to 46 µM
Summary of the method: as §1

WaGa = test: as above; details: MCC and control cell lines, CellTiter-Glo viability, 72 h; series mostly up to 46 µM
Summary of the method: as §1

C33A = test: Primary qHTS to identify gynecologic anti-cancer compounds using libraries of approved drugs and bioactive compounds (AID 1345084); details: Gynecologic cancer cell panel viability, ATPlite luminescence, 48 h; series mostly up to 57.5 µM; also: nearly all actives have a fitted effect of over 55% in size
Summary of the method: (§2)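 48 h compound exposure at 37 C, 5% CO2; five-point qHTS. ATPlite luminescence readout of cell ATP.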

CAOV3 = test: as above; details: Gynecologic cancer cell panel viability, ATPlite luminescence, 48 h; series mostly up to 57.5 µM
Summary of the method: as §2

CASKI = test: as above; details: Gynecologic cancer cell panel viability, ATPlite luminescence, 48 h; series mostly up to 57.5 µM
Summary of the method: as §2

Es-2 = test: as above; details: Gynecologic cancer cell panel viability, ATPlite luminescence, 48 h; series mostly up to 57.5 µM
Summary of the method: as §2

HeLa = test: as above; details: Gynecologic cancer cell panel viability, ATPlite luminescence, 48 h; series mostly up to 57.5 µM
Summary of the method: as §2

Hek293T = test: as above; details: Gynecologic cancer cell panel viability, ATPlite luminescence, 48 h, control line for the selectivity index; series mostly up to 57.5 µM
Summary of the method: as §2

JEG-3 = test: as above; details: Gynecologic cancer cell panel viability, ATPlite luminescence, 48 h; series mostly up to 57.5 µM
Summary of the method: as §2

OV90 = test: as above; details: Gynecologic cancer cell panel viability, ATPlite luminescence, 48 h; series mostly up to 57.5 µM
Summary of the method: as §2

PA-1 = test: as above; details: Gynecologic cancer cell panel viability, ATPlite luminescence, 48 h; series mostly up to 57.5 µM
Summary of the method: as §2

SKOV3 = test: as above; details: Gynecologic cancer cell panel viability, ATPlite luminescence, 48 h; series mostly up to 57.5 µM
Summary of the method: as §2

Tov-21-G = test: as above; details: Gynecologic cancer cell panel viability, ATPlite luminescence, 48 h; series mostly up to 57.5 µM
Summary of the method: as §2

Tov112D = test: as above; details: Gynecologic cancer cell panel viability, ATPlite luminescence, 48 h; series mostly up to 57.5 µM
Summary of the method: as §2

[1] = Drug repurposing screens with cells derived from glioblastoma tumor samples (AID 1345199); details: GBM patient neurospheres viability, ATP luminescence, 48 h; also: nearly all actives have a fitted effect of over 40% in size
Summary of the method: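 Four patient lines of CD133+ GBM neurospheres were screened at several concentrations; hits were retested in those lines plus three slower-growing GBM lines, using 48-hour treatment and ATP-based viability.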

[2] = at 45.9 µM (top of the series), tumour line B
[3] = at 45.9 µM (top of the series), tumour line D
[4] = at 46 µM (top of the series), tumour line A
[5] = at 46.1 µM (top of the series), tumour line C
% is scaled to controls: 0 for no effect and ±100 for the full control effect.

COC(=O)N/N=C/c1c[n+]([O-])c2ccccc2[n+]1[O-]
inactive: outcome (MCC-13) | outcome (MCC-26) | outcome (MKL-1) | outcome (MKL-2) | outcome (UISO) | outcome (WaGa) | outcome (C33A) | outcome (CAOV3) | outcome (CASKI) | outcome (Es-2) | outcome (HeLa) | outcome (Hek293T) | outcome (JEG-3) | Potency (OV90) | outcome (PA-1) | outcome (SKOV3) | outcome (Tov-21-G) | outcome (Tov112D) | activity, negative = cell killing [1, 2] 3.32% | activity, negative = cell killing [1, 3] -10.1% | activity, negative = cell killing [1, 4] -9.78% | activity, negative = cell killing [1, 5] 2.7%

Cc1cc(C)c(NC(=O)CN(CC(=O)O)CC(=O)O)c(C)c1Br
inactive: outcome (MCC-13) | outcome (MCC-26) | outcome (MKL-1) | outcome (MKL-2) | outcome (UISO) | outcome (WaGa) | outcome (C33A) | outcome (CAOV3) | outcome (CASKI) | outcome (Es-2) | outcome (HeLa) | outcome (Hek293T) | outcome (JEG-3) | Potency (OV90) | outcome (PA-1) | outcome (SKOV3) | outcome (Tov-21-G) | outcome (Tov112D) | activity, negative = cell killing [1, 2] -5.55% | activity, negative = cell killing [1, 3] -2.68% | activity, negative = cell killing [1, 4] -17.3% | activity, negative = cell killing [1, 5] -18.8%

NC(=O)CC[C@@H](N)C(=O)O
inactive: outcome (MCC-13) | outcome (MCC-26) | outcome (MKL-1) | outcome (MKL-2) | outcome (UISO) | outcome (WaGa) | outcome (C33A) | outcome (CAOV3) | outcome (CASKI) | outcome (Es-2) | outcome (HeLa) | outcome (Hek293T) | outcome (JEG-3) | Potency (OV90) | outcome (PA-1) | outcome (SKOV3) | outcome (Tov-21-G) | outcome (Tov112D) | activity, negative = cell killing [1, 2] -5.88% | activity, negative = cell killing [1, 3] 12.3% | activity, negative = cell killing [1, 4] 4.73% | activity, negative = cell killing [1, 5] 1.46%

CC(=O)N[C@@H](CC(C)C)C(=O)O
inactive: outcome (MCC-13) | outcome (MCC-26) | outcome (MKL-1) | outcome (MKL-2) | outcome (UISO) | outcome (WaGa) | outcome (C33A) | outcome (CAOV3) | outcome (CASKI) | outcome (Es-2) | outcome (HeLa) | outcome (Hek293T) | outcome (JEG-3) | Potency (OV90) | outcome (PA-1) | outcome (SKOV3) | outcome (Tov-21-G) | outcome (Tov112D) | activity, negative = cell killing [1, 2] -11.1% | activity, negative = cell killing [1, 3] -9.62% | activity, negative = cell killing [1, 4] -21.1% | activity, negative = cell killing [1, 5] -11.2%

CC1(C)S[C@@H]2[C@H](NC(=O)C(C(=O)O)c3ccccc3)C(=O)N2[C@H]1C(=O)O (some centres undefined)
inactive: outcome (MCC-13) | outcome (MCC-26) | outcome (MKL-1) | outcome (MKL-2) | outcome (UISO) | outcome (WaGa) | outcome (C33A) | outcome (CAOV3) | outcome (CASKI) | outcome (Es-2) | outcome (HeLa) | outcome (Hek293T) | outcome (JEG-3) | Potency (OV90) | outcome (PA-1) | outcome (SKOV3) | outcome (Tov-21-G) | outcome (Tov112D) | activity, negative = cell killing [1, 2] 2.69% | activity, negative = cell killing [1, 3] -6.27% | activity, negative = cell killing [1, 4] -8.84% | activity, negative = cell killing [1, 5] 7.57%

CC(=O)NCc1c(I)c(NC(C)=O)c(I)c(C(=O)O)c1I
inactive: outcome (MCC-13) | outcome (MCC-26) | outcome (MKL-1) | outcome (MKL-2) | outcome (UISO) | outcome (WaGa) | outcome (C33A) | outcome (CAOV3) | outcome (CASKI) | outcome (Es-2) | outcome (HeLa) | outcome (Hek293T) | outcome (JEG-3) | Potency (OV90) | outcome (PA-1) | outcome (SKOV3) | outcome (Tov-21-G) | outcome (Tov112D) | activity, negative = cell killing [1, 2] -9.68% | activity, negative = cell killing [1, 3] -11.6% | activity, negative = cell killing [1, 4] -20.1% | activity, negative = cell killing [1, 5] -11.1%

CC(C)(C)C(=O)OCOC(=O)[C@@H]1N2C(=O)[C@@H](NC(=O)[C@H](N)c3ccccc3)[C@H]2SC1(C)C
inactive: outcome (MCC-13) | outcome (MCC-26) | outcome (MKL-1) | outcome (MKL-2) | outcome (UISO) | outcome (WaGa) | outcome (C33A) | outcome (CAOV3) | outcome (CASKI) | outcome (Es-2) | outcome (HeLa) | outcome (Hek293T) | outcome (JEG-3) | Potency (OV90) | outcome (PA-1) | outcome (SKOV3) | outcome (Tov-21-G) | outcome (Tov112D) | activity, negative = cell killing ([1]; at 20 µM (top of the series), tumour line C) 0.2% | activity, negative = cell killing ([1]; at 21.2 µM (top of the series), tumour line B) -3.35% | activity, negative = cell killing ([1]; at 21.2 µM (top of the series), tumour line D) -17.5% | activity, negative = cell killing ([1]; at 21.3 µM (top of the series), tumour line A) -4.53%

— PubChem BioAssay (NCATS)
